From PubChem
TDP-43 tox inh: qHTS of TDP-43 Inhibitors: NCGC Sytravon Library Screen; Potency, µM (titrated, usually from 46.1 µM), hits mostly activators; actives 0.45% (n = 45,000); AID 1347073, 2019; yeast TDP-43 toxicity rescue, BacTiter-Glo growth, 24 h; active = well fitted activation curve with a large enough effect; also: nearly all actives have a fitted effect of over 55% in size
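TDP-43-expressing yeast, pregrown in raffinose, seeded at OD600 0.02 in galactose medium with compound for 24 hr at 30 deg C. Growth read by BacTiter-Glo luminescence, so rescue of toxicity appears as activation.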
Each line names hits and unclear results; the compound was inactive in the other large screens. The entries come from a sample that favours hits as a whole.

CCCSc1ncc(Cl)c(C(=O)NCc2ccc(C)cc2)n1	none
O=S(=O)(NCc1ccco1)c1ccc2ccccc2c1	TDP-43 tox inh 11.2µM
O=C(COC(=O)CCC(=O)c1ccc(Cl)cc1)NCc1ccc(F)cc1	none
Cc1ccc(NC(=O)CCCN2C(=O)COc3ccc(C)cc32)c(C)c1	none
COc1ccc(C2=NC(C)(C)N(CC(=O)Nc3ccc(F)c(F)c3)C2=O)cc1	none
CCOc1ccccc1C(=O)N(Cc1ccc(N(C)C)cc1)Cc1ccco1	none
Cc1cc(Cl)ccc1NC(=O)Cn1nc(C)c2c(C)n(-c3ccccc3)nc2c1=O	none
O=C(COC(=O)c1c(Cl)ccc(Cl)c1Cl)NCC1CCCO1 (stereo not given)	TDP-43 tox inh 14.1µM
COc1ccccc1CNC(=O)CN1C(=O)c2cccnc2Oc2ccccc21	none
Cc1ccc(C)c(Cn2c(=O)n(CCCCCC(=O)NCc3ccc4c(c3)OCO4)c(=O)c3sccc32)c1	none
N#Cc1nc(-c2ccc(OCc3ccccc3)cc2)oc1NCc1ccco1	none
O=C(Cc1cccc(F)c1)Nc1ccc2c(c1)CCC2	none
Cc1nn(CC(=O)NCCc2ccccc2Cl)c(=O)c2nn(-c3ccccc3)c(C)c12	none
CC1CCCC(NC(=O)COC(=O)c2ccc([N+](=O)[O-])o2)C1C (stereo not given)	TDP-43 tox inh 12.6µM
N#Cc1ccccc1Cn1c(=O)n(-c2cccc(C(F)(F)F)c2)c(=O)c2sccc21	none
N#C/C(=C\c1ccccc1)C(=O)N1CCN(c2ccccc2F)CC1	none
Cc1ccc(CNC(=O)C2CCN(C(=O)c3cnn(-c4ccccc4)c3-n3cccc3)CC2)cc1	none
O=C(COC(=O)c1ccc(Br)cc1)NCC1CCCO1 (stereo not given)	none
COc1ccc(-c2nc3c4cnn(-c5ccccc5F)c4ncn3n2)cc1	none
O=[N+]([O-])c1ccccc1S(=O)(=O)NCc1ccco1	none
O=C(COC(=O)c1ccc([N+](=O)[O-])o1)NC1CCS(=O)(=O)C1 (stereo not given)	none
N#C/C(=C\c1ccc(N2CCOCC2)o1)C(=O)Nc1ccc(O)cc1	none
O=S(=O)(c1cccc(-c2nnc(SCc3ccc(Cl)cc3)o2)c1)N1CCCCC1	none
CCCCSc1nc(C)c(C(C)=O)cc1C#N	TDP-43 tox inh 6.31µM
O=S(=O)(NCc1csc(-c2ccccc2)n1)c1ccccc1	none
CC(CN1CCOCC1)OC(=O)CCc1ccccc1 (stereo not given)	none
Cc1cc(/C=C(\C#N)C(=O)N2CCCCC2)cc(C)c1O	none
Brc1ccc(CSc2nnc(-c3cccnc3)o2)cc1	TDP-43 tox inh 12.6µM
CC(CN1CCOCC1)OC(=O)c1ccc(Br)cc1 (stereo not given)	TDP-43 tox inh 15.8µM
COc1ccc(Cl)cc1NC(=S)Nc1ccc(Cl)cn1	none
Cc1nn(CCCC(=O)NCc2ccccc2)c(=O)c2c1sc1ccccc12	none
O=C(Nc1cc(Cl)ccc1Cl)C1Cc2ccccc2O/C1=N\O (stereo not given)	TDP-43 tox inh 11.2µM
COc1cccc2c1O/C(=N\O)C(C(=O)Nc1cccc(C)c1C)C2 (stereo not given)	none
O=C(Nc1cc(-c2nc3ccccc3o2)ccc1Cl)c1ccc(Br)o1	none
O=C(/C=C/c1ccccc1)NCCSCc1ccccc1	none
O=S(=O)(NCc1ccco1)c1ccc(Cl)cc1Cl	none
CCCCOc1cccc(C2c3c(oc4ccccc4c3=O)C(=O)N2c2ccccn2)c1 (stereo not given)	none
CC1CCN(C(=O)CSc2nnc(-c3cccnc3)o2)CC1	none
Cc1cc2nc(-c3ccc(NC(=O)c4ccc(OCC(C)C)cc4)cc3)oc2cc1C	none
CSc1ccccc1C(=O)Nc1ccc2c(c1)CCC2	none
O=S(=O)(c1cc(C(F)(F)F)ccc1Cl)N1CCN(c2ncnc3ccccc23)CC1	none
CCOC(=O)CCn1nc(C)c2c(C)n(-c3ccccc3)nc2c1=O	none
CCCN(c1ccccc1CC)S(=O)(=O)c1ccc2c(c1)CC(C)N2C(=O)C1CC1 (stereo not given)	none
O=C1CC(N2CCN(c3ccccc3)CC2)C(=O)N1Cc1ccc(Cl)cc1 (stereo not given)	none
O=C(/C=C/c1cccc([N+](=O)[O-])c1)NCCSCc1cccc(Cl)c1	TDP-43 tox inh 12.6µM
CCOC(=O)c1c(NC(C)=O)c2c3c(sc2n1Cc1nc(-c2ccc(Cl)cc2)oc1C)CCCC3	none
CCCSc1ncc(Cl)c(C(=O)N(Cc2ccc(N(C)C)cc2)C2CCS(=O)(=O)C2)n1 (stereo not given)	none
COc1ccc(Cl)cc1NC(=S)NCCSc1ccc(C)cc1	TDP-43 tox inh 12.6µM
N#C/C(=C\c1cccc(Br)c1)C(=O)N1CCCCC1	TDP-43 tox inh 12.6µM
CC(=O)Nc1ccc(NC(=O)COC(=O)c2ccc([N+](=O)[O-])o2)cc1	none
O=C(Nc1ccc(C(F)(F)F)cc1)N1CCC(N2CCCCC2)CC1	none
CN(Cc1ccccc1)c1oc(-c2ccco2)nc1C#N	TDP-43 tox inh 14.1µM
O=C1CC(N2CCN(c3cccc(C(F)(F)F)c3)CC2)C(=O)N1c1ccccc1F (stereo not given)	TDP-43 tox inh 15.8µM
Cc1c(Cl)cccc1NC(=O)Cn1nnc(-c2nc(-c3ccccc3)no2)c1N	none
O=C1CC(N2CCSCC2)C(=O)N1c1ccccc1 (stereo not given)	none
O=C(O)c1cccc(-n2cnc3cccnc32)c1	none
Cc1cc(NC(=O)CSc2nc3ccccc3cc2C#N)no1	none
CC(=O)c1cc(C#N)c(N(C)Cc2ccccc2)nc1C	none
CCS(=O)(=O)c1ncc(Cl)c(C(=O)N2CCN(c3ccc(OC)cc3)CC2)n1	none
COc1ccc(-c2csc3ncnc(N4CCN(CCO)CC4)c23)cc1	none
O=C(COC(=O)/C=C/c1ccccc1Cl)NCC1CCCO1 (stereo not given)	none
COc1ccc(Oc2nc3c(C)cccn3c(=O)c2/C=C(\C#N)c2nc3ccccc3[nH]2)cc1	none
N#C/C(=C/c1ccc(N2CCOCC2)o1)c1ccc(Br)cc1	TDP-43 tox inh 14.1µM
COc1cccc(NC(=O)COC(=O)CCSc2ccccc2)c1	none
CCCN1C(=O)S/C(=C/c2ccc(N3CCOCC3)o2)C1=O	none
CCCSc1ncc(Cl)c(C(=O)N2CCN(c3ccc(OC)cc3)CC2)n1	none
CC1CCN(CC(C)OC(=O)c2ccco2)CC1 (stereo not given)	none
CCN(CC)S(=O)(=O)c1ccc2c(c1)N(CC(=O)NCCc1ccccc1)C(=O)CO2	none
COc1ccc(-c2csc3ncnc(N4CCN(c5ccccc5OC)CC4)c23)cc1	TDP-43 tox inh 14.1µM
CC(=O)N1CCN(C(=O)C2CCN(S(=O)(=O)c3ccccc3C(F)(F)F)CC2)CC1	none
O=C(COC(=O)CCSc1ccc(Cl)cc1)Nc1ccc(F)cc1	TDP-43 tox inh 11.2µM
CC1CN(c2oc(-c3ccco3)nc2C#N)CC(C)O1 (stereo not given)	none
O=C(Nc1ccccc1Cl)C1C2CCCCC21 (stereo not given)	none
COc1ccc(-n2ncc3c2ncn2nc(-c4ccc(Cl)cc4Cl)nc32)cc1	none
O=C(Nc1ccc2c(c1)CCC2)c1cccc(F)c1	TDP-43 tox inh 15.8µM
COc1ccc(C(=O)N2c3ccccc3C(C)(c3ccc(Cl)cc3)CC2(C)C)cc1 (stereo not given)	none
O=C(/C=C/c1cccc([N+](=O)[O-])c1)NCCc1ccc(F)cc1	none
COc1ccc(-c2cc(C(=O)Oc3ccc(C)c(C)c3)c3ccccc3n2)cc1	none
COC(=O)c1ccc(NC(=O)N2CCc3c([nH]c4ccccc34)C2c2ccc(C)cc2)cc1 (stereo not given)	none
O=S(=O)(c1ccccc1C(F)(F)F)N1CCN(c2ncnc3sccc23)CC1	TDP-43 tox inh 11.2µM
COc1ccc(-c2[nH]ncc2C(=O)NCc2cccc(F)c2)cc1	none
COc1ccc(Cl)cc1NC(=S)NN1CCOCC1	none
COc1ccccc1N1CCN(c2cnccn2)CC1	none
